Bioassay records (PubChem BioAssay)
HIF-2a inh – blocks HIF-2a reporter activity; inhibition, % at 18.8 µM; 786-0 RCC cells HIF-2a reporter, luciferase luminescence, overnight; 360,000 tested, 0.72% active;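 active = inhibition of the luminescence signal of 40% or more relative to plate controls, in a single-dose primary screen at 18.75 µM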
TRPM1 prom inh – MITF TRPM1 promoter inhibition in SK-MEL-5 cells. SK-MEL-5 TRPM1 promoter luciferase, 24 h. inhibition, % at 12.5 µM. 330,000 tested, 0.83% active. AID 488899;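 active = mean inhibition across replicates of 60% or more, whatever share of single replicates reaches that level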
CF NFkB inh – cystic fibrosis NF-kB activation inhibition | KKLEB NF-kB-GFP reporter, PAF-induced, GFP fluorescence overnight | inhibition, % at 5 µM | 360,000 tested, 0.86% active | AID 588850;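 active = at least 50% inhibition at 5 µM, scaled per plate between neutral and stimulator controls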;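 note: PAF is a Pseudomonas aeruginosa culture filtrate used as stimulus; plate controls were PAF-stimulated DMSO wells for no effect and unstimulated DMSO wells for full effect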
KKLEB tox – reduces viability of KKLEB cystic fibrosis airway cells. KKLEB CF airway cells viability, ATPlite luminescence, overnight; active compounds read low; cells stimulated with P. aeruginosa culture filtrate. AID 602141. 360,000 tested, 0.36% active. activity change (cytotoxicity), % at 5 µM;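 active = corrected activity change at or below -50% at 5 µM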
ABHD5 PLIN5 PPI – ABHD5-PLIN5 protein interaction inhibition; Q00G26+Q8WTS1; Split G. princeps luciferase complementation, luminescence, 4 h; inhibition, % at 4 µM; 360,000 tested, 0.78% active; AID 602281;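 active = inhibition above the mean inhibition across every tested compound plus 3 SD, cut at about 22% in these data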;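 note: 0% = DMSO only wells and the 100% control is not disclosed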
Target sequence (Q00G26 whole entry, looked up): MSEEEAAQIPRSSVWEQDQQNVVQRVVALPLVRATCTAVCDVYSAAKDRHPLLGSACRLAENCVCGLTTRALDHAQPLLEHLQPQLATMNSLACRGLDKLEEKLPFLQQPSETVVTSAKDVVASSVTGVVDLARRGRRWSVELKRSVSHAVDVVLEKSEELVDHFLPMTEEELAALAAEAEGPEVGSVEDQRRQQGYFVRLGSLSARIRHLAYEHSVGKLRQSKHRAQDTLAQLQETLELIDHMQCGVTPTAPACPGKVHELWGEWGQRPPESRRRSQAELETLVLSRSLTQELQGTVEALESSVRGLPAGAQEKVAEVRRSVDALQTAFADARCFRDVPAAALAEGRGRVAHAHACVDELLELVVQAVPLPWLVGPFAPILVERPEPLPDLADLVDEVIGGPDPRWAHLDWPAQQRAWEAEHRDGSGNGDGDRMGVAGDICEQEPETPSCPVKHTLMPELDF
Target sequence (Q8WTS1 whole entry, looked up): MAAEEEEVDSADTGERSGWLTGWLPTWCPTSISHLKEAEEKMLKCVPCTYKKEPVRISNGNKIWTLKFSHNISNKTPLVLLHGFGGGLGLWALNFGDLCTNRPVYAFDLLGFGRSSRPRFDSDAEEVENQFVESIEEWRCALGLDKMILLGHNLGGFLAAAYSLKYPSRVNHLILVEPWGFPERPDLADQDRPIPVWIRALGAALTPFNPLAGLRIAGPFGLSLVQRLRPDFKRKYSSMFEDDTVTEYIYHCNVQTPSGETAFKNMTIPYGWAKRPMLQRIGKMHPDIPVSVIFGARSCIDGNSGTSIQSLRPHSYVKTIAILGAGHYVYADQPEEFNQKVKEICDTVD
Peg3 prom inh – inhibitors of Peg3 promoter; 360,000 tested, 1.7% active; HeLa PEG-Prom luciferase reporter, luminescence, overnight; inhibition, % at 20 µM;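 active = inhibition of at least 50% at 20 µM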
The depositor's hits bear a star; · = no result shown. Hits are enriched below; roughly 3.1% of the tested compounds scored in any of these assays.

SMILES | HIF-2a inh | TRPM1 prom inh | CF NFkB inh | KKLEB tox | ABHD5 PLIN5 PPI | Peg3 prom inh
COc1cc2c3c(c1OC)Oc1ccc(cc1)C[C@H]1c4c(cc(OC)c(OC)c4Oc4ccc(cc4)C[C@@H]3N(C)CC2)CCN1C | 11.0 | 91.2* | 9.8 | -31.5 | 10.9 | 87.4*
Cc1[nH]n(-c2ccccc2)c(=O)c1C(c1ccc([N+](=O)[O-])cc1)c1c(C)[nH]n(-c2ccccc2)c1=O | 8.1 | -3.0 | 54.6* | 6.1 | -40.5 | 15.0
Cc1ccc(-c2cc(-c3ccccc3)cc(-c3ccccc3)[n+]2-c2ccccc2)cc1 | 0.5 | 103.3* | 6.9 | -17.7 | 13.4 | 99.5*
CN1CCc2cc(O)cc3c2[C@H]1Cc1ccc(O)c(O)c1-3 | 20.0 | -12.1 | -51.4 | -76.8* | -2.6 | 2.6
O=C1NC(=O)C(=Cc2ccc(SC3CCCCC3)o2)C(=O)N1 | 52.4* | 15.7 | 8.2 | 10.7 | 17.5 | 40.1
COc1cc2c3cc1Oc1cc(ccc1O)C[C@@H]1c4c(cc(OC)c(O)c4Oc4cccc(c4)C[C@@H]3N(C)CC2)CC[N+]1(C)C | -0.4 | 5.1 | 9.3 | 6.8 | -0.3 | 5.2
O=C1NC(=O)C(=Cc2ccc(-c3ccccc3[N+](=O)[O-])o2)C(=O)N1 | 23.3 | 11.3 | -14.7 | 8.3 | 10.3 | 19.6
CCOC(=O)c1cccc(-[n+]2c(-c3ccccc3)cc(-c3ccccc3)cc2-c2ccccc2)c1 | -8.8 | 68.0* | 3.3 | -5.2 | 11.5 | 26.5
COc1cc2c(cc1O)C[C@H]1c3c(cc(O)c(OC)c3-2)CCN1C | 4.5 | 13.5 | -16.7 | 10.8 | -3.1 | 9.6
COc1ccc2c(c1)/C(=C/c1cnc[nH]1)C(=O)N2 | -101.5 | 34.8 | 54.3* | -21.1 | -1.3 | 99.6*
CN1C(=O)/C(=C\c2ccc(Br)s2)C(=O)NC1=S | 13.0 | 58.4 | -22.5 | -2.3 | 4.6 | 19.6
COCCNC(=O)Cn1cc(C=C2C(=O)NC(=O)NC2=O)c2ccccc21 | 10.2 | 3.9 | 1.4 | 5.8 | 22.5* | 6.3
O=c1[nH]c2ccccc2n1C1CCN(C(c2cc3ccccc3o2)c2nnnn2Cc2ccccc2)CC1 (configuration not stated) | -22.2 | · | 81.7* | -96.3* | 6.8 | 93.3*
COC(=O)C1=C(c2ccc(C(C)=O)cc2)C[C@@H]2CC[C@H]1N2C(=O)N1CCC(O)CC1 | 9.5 | -3.7 | 27.0 | -22.6 | -4.2 | -7.0
CC12CCC(=O)C=C1CCC1C2CCC2(C)C(O)CCC12 (configuration not stated) | 10.8 | 13.6 | 9.9 | -0.2 | 1.4 | 26.9
CC(C)(C)n1nnnc1C(c1ccnc2ccccc12)N1CCC2(CC1)C(=O)NCN2c1ccccc1 (configuration not stated) | 12.6 | · | 6.7 | -2.6 | 2.9 | 2.2
c1ccc2nc(N3CCNCC3)ccc2c1 | -6.5 | -8.5 | 6.7 | -4.5 | 5.0 | -6.3
O=C1NC(=S)NC(=O)C1=Cc1ccc(Br)s1 | 79.0* | 18.8 | 10.6 | 12.3 | -10.9 | 27.6
Cc1ccc(-c2cc(-c3ccc(C)cc3)[n+](-c3ccc(C(=O)[O-])cc3)c(-c3ccc(C)cc3)c2)cc1 | -28.8 | 11.8 | -4.7 | 6.7 | 5.5 | -8.3
Cc1ccccc1C(O)(Cc1ccccc1)C1CN2CCC1CC2 (configuration not stated) | 18.3 | -4.2 | 1.2 | -4.9 | 6.3 | 30.0
Cc1ccc(C(O)(c2ccc(C)c(C)c2)C2CN3CCC2CC3)cc1C (configuration not stated) | 17.5 | 82.5* | 8.6 | -13.6 | 4.9 | 98.1*
Cc1ccccc1-n1c(O)c(/C=C2/C(c3ccccc3)=Nc3ccccc32)c(=O)[nH]c1=O | 63.5* | -1.3 | 31.1 | -10.9 | 9.3 | -42.6
COc1ccc(C(c2nnnn2C(C)(C)C)N2CCC3(CC2)C(=O)NCN3c2ccccc2)cc1 (configuration not stated) | 15.4 | · | 1.9 | 5.5 | -3.8 | -1.3
CCCCCCn1c(=O)c(C(=O)Nc2cnccn2)c(O)c2ccccc21 | 13.6 | 72.7* | 33.8 | -34.9 | 1.7 | 32.4
COc1ccc(C(c2nnnn2-c2c(C)cccc2C)N2CCC3(CC2)C(=O)NCN3c2ccccc2)cc1 (configuration not stated) | 9.6 | · | 3.5 | -20.9 | 5.4 | 42.0
SMILES | HIF-2a inh | TRPM1 prom inh | CF NFkB inh | KKLEB tox | ABHD5 PLIN5 PPI | Peg3 prom inh
CC1=C2CCC3C(CCC4=CC(=O)CCC43C)C2CC1 (configuration not stated) | -6.9 | 10.7 | 22.8 | -7.5 | -7.1 | 11.2
COc1ccc(C2=NCC(=O)N(CC(=O)NCc3ccco3)c3sc4c(c32)CCCC4)cc1 | -11.0 | 12.4 | -4.1 | 14.3 | 38.0* | 15.7
O=C1NC(=O)C2(Cc3cc([N+](=O)[O-])ccc3N3CCN(C(=O)c4ccccc4)CC32)C(=O)N1 (configuration not stated) | 4.4 | 12.5 | -16.1 | 5.1 | 3.5 | -10.8
COc1cc2c3cc1Oc1cc(ccc1O)C[C@@H]1c4c(cc(OC)c(O)c4Oc4ccc(cc4)C[C@H]3N(C)CC2)CCN1C | -10.9 | 44.8 | 21.2 | -65.7* | 6.4 | 67.5*
Cc1ccc(OC(F)F)c(N2C(=O)C3C4CCC(O4)C3C2=O)c1 (configuration not stated) | 16.5 | 8.8 | -8.4 | 4.4 | -6.7 | 8.6
O=S(=O)(c1cccc(C(F)(F)F)c1)N1Cc2ccccc2-n2nncc2C1 | 0.6 | · | 0.3 | -8.0 | -8.8 | 6.8
CCC(=O)O[C@H]1CC[C@H]2[C@@H]3CCC4=CC(=O)CC[C@]4(C)[C@H]3CC[C@]12C | 10.9 | 2.2 | 1.5 | 8.4 | 6.2 | 53.2*
CC1CN=C(NCc2ccc(F)cc2)S1 (configuration not stated) | -19.5 | -13.7 | -2.7 | 5.3 | -0.1 | -6.8
Cc1ccc(Cn2cc(C=O)c3ccccc32)cc1 | 35.8 | -2.3 | 26.1 | -14.7 | -1.6 | 62.8*
COC(=O)C1=C(c2ccc(-c3ccccc3)c(F)c2)C[C@@H]2CC[C@H]1N2C(=O)NC1CC1 | 7.8 | 21.2 | 22.2 | 3.1 | -1.1 | 4.7
Cc1ccc(C(=O)N2CC2C)cc1 (configuration not stated) | -0.3 | 13.9 | -7.1 | -0.3 | 8.9 | -7.2
Cc1cccc(C)c1-n1nnnc1C(c1cc2ccccc2o1)N1CCC(n2c(=O)[nH]c3ccccc32)CC1 (configuration not stated) | -41.0 | · | 24.8 | -4.1 | -13.3 | 101.6*
C=CC1CN2CCC1CC2c1[nH]c2ccccc2c1CCO (configuration not stated) | 4.9 | 10.0 | -14.7 | 8.2 | -1.1 | 3.0
COc1c(OP2(=S)OCC(C)(C)CO2)cnn(C2CCCCC2)c1=O | -77.6 | · | -10.7 | -1.8 | 1.1 | -19.5
CN1C(=O)CN=C(c2ccc[nH]2)c2cc(Cl)ccc21 (tested in a mixture with another compound) | -6.0 | · | -28.5 | 4.1 | 3.0 | -7.7
COc1cc2c3cc1Oc1c(OC)c(OC)cc4c1[C@H](Cc1ccc(cc1)Oc1cc(ccc1O)C[C@H]3N(C)CC2)N(C)CC4 | 16.9 | 80.3* | 9.5 | -8.3 | 12.7 | 70.2*
O=Cc1cn(Cc2ccccc2[N+](=O)[O-])c2ccccc12 | 15.9 | -1.1 | 8.3 | -2.6 | 3.7 | 21.3
CCOC(=O)c1ccc(-[n+]2c(-c3ccccc3)cc(-c3ccccc3)cc2-c2ccccc2)cc1 | · | 76.9* | · | · | · | ·
